Assay [1] in a line: AP1 Signaling Pathway (AID 357; active = well fitted curve in either direction with a large enough effect, not every such curve was filed as active; note: % is set by controls: 0 for no effect and ±100 for the full control effect). Conditions: ME-180 AP-1-bla reporter, EGF-induced, beta-lactamase ratio, 5 h. In short, it runs like this: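 Cells are seeded overnight, exposed to compound titrations and an EC50 level of EGF for 5 hours at 37 °C, then loaded with CCF4 dye for 2.5 hours. Beta-lactamase activity under the AP-1 element is read as a blue/green ratio.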
Assay [2] has as its target Cytochrome P450 1A2 (Homo sapiens) (UniProt P05177). Put plainly: p450-cyp1a2 (AID 410; calls by dose curve; note: potency is the fitted concentration of half-maximal effect;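 for activity change, negative = inhibition: -100% = full effect of reference inhibitor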). In outline:
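Read-out is luminescence from luciferin produced by CYP1A2 demethylation of Luciferin-ME (100uM, at Km). Detection reagent stopped the 60 min NADPH-dependent reaction; signals were normalized to 57 uM furafylline.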

Assay [3] can be described thus: NFAT Signaling Pathway (AID 444; active = well fitted curve in either direction with a large enough effect, not every such curve was filed as active;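 note: carbachol stimulus at about its EC50 of 1 µM final; % is set by controls: 0 for no effect and ±100 for the full control effect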). Conditions: Jurkat NFAT-bla M1, carbachol, beta-lactamase ratio, 5 h; at 7.69 µM (top of the series) unless noted. In short, it runs like this: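 Read-out: CCF4 FRET ratio (460 nm/530 nm) after 1 h RT dye loading, used for %activity and AC50 from titration series. Cells: Jurkat NFAT-β-lactamase/M1 line, treated with compound plus 1 uM carbachol for 5 h, 37 °C.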

A short description of assay [4]: Stat Signaling Pathway (AID 446; active = well fitted curve in either direction with a large enough effect, not every such curve was filed as active;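 note: ME-180 cervical cancer cells given 40 pM IL-6 alongside compound; SIE-controlled beta-lactamase reporter measured as 460/530 nm FRET emission ratio; % is set by controls: 0 for no effect and ±100 for the full control effect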). The following applies: ME-180 (cervical carcinoma) SIE beta-lactamase reporter, IL-6 stimulated, 5 h; at 7.69 µM (top of the series) unless noted. In short, it runs like this: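 Normalization used AC90 stimulation (300 pM IL-6) and AC90 inhibition (125 nM pan-JAK inhibitor at 40 pM IL-6). The underlying signal is SIE-driven beta-lactamase in ME-180 cells after 5 h IL-6 exposure with compound.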

Assay [5] has as its target Glucocorticoid receptor (Homo sapiens) (UniProt P04150). Put plainly: GR-GFP Redistribution (AID 450;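 active = compounds whose dose series gives a full or clear partial fitted curve of increased nuclear translocation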; note: potency is the fitted concentration of half-maximal effect). The following applies: U2OS GR-GFP nuclear translocation, laser cytometry, 2 h.
The target is the same in assay [6]. Description: GR-EFC Redistribution (AID 451; calls by dose curve; note: potency is the fitted concentration of half-maximal effect). Conditions: CHO-K1 GR-EFC translocation, beta-gal luminescence, 2 h. In short, it runs like this: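 Translocation of GR-ED fusion to nuclear EA restores b-gal, read by luminescence after 1 h room-temperature detection. Engineered CHO-K1 biosensor cells, 1,000/well, exposed 2 h at 37 C to titrations up to 46 uM final.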

For assay [7], the target named is Mitogen-activated protein kinase 10 (Mus musculus) (UniProt Q61831). Description: JNK3 AlphaScreen Assay (AID 530; active = well fitted curve in either direction with a large enough effect, not every such curve was filed as active;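 note: kinase came from lysate of stimulated human HepG2 cells; signal reports phosphorylation of biotinylated GST-cJun 1-79 at Ser73 with 10 µM ATP; % is set by controls: 0 for no effect and ±100 for the full control effect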). In outline:
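Kinase buffer: 20 mM Tris-HCl pH 7.6, 10 mM MgCl2, 1 mM DTT, 0.1 mM Na3VO4, 0.01% Tween-20; ATP 10 uM. Substrate biotin-GST-cJun(1-79), enzyme from activated HepG2 lysates. Detection by Ser73 phospho-antibody AlphaScreen.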
In general terms: Bead proximity is the source of the signal in Alpha formats.

Assay [8] addresses 3',5'-cyclic-AMP phosphodiesterase 4B (Homo sapiens) (UniProt Q07343). Description: qHTS Assay for Inhibitors of PDE-IV (AID 607; active = well fitted activation curve with a large enough effect in the main read-out, with a control signal flat, not every such curve was filed as active; note: % of control where 0% means no effect). In outline:
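HEK293 ACTOne cells with CNG channel (1000/well), endogenous PDE4; membrane potential dye, compounds up to 22.9 uM final. Fluorescence Ex 535/Em 590; RO 20-1724 (100 uM final) as reference.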
Background: qHTS replaces the single test concentration by a dilution series.

A short description of assay [9]: qHTS Assay for Lipid Storage Modulators (AID 1519; calls by dose curve). Conditions: Drosophila S3 cells, BODIPY lipid droplet/cell ratio, laser cytometry, cells loaded with oleic acid; for activity change, negative = inhibition: at 25.7 µM (top of the series). In short, it runs like this:
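Cells seeded at 5,000 per well were treated with compounds over a concentration series and loaded with oleic acid (400 uM, as added). Lipid droplet fluorescence (488 nm excitation, 500-530 nm channel) was read by laser-scanning cytometry and normalized to 20 uM Triacsin C.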

For assay [10], the target named is ATP-dependent 6-phosphofructokinase (Trypanosoma brucei brucei) (UniProt O15648). Description: qHTS Assay to Find Inhibitors of T. brucei phosphofructokinase: hit validation (AID 492961). In outline:
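Measures ADP output of PFK (1.25 nM) at 0.1 mM ATP, 0.5 mM F6P, pH 8.0 TEA buffer with 5 mM MgCl2. No-enzyme wells define full inhibition; uninhibited enzyme wells define zero.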

The target of assay [11] is Ubiquitin carboxyl-terminal hydrolase 1 (Homo sapiens) (UniProt O94782). Description: Inhibitors of USP1/UAF1: Pilot qHTS (AID 504865).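 Note: rhodamine fluorescence freed from ubiquitin-rhodamine substrate followed over time; top concentration of the series differs between compounds; % is set by controls: 0 for no effect and ±100 for the full control effect; nearly all actives have a fitted effect of over 35% in size.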 In outline:
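Enzyme-free wells gave the negative control, while test wells held 1nM USP1/UAF1 preincubated with compound for 15 min at room temperature. Ub-Rho at 150nM final started the reaction, and fluorescence at 480/540 nm was recorded kinetically.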

Assay [12] concerns the target Luciferin 4-monooxygenase (Photinus pyralis) (UniProt P08659). Description: Biochemical firefly luciferase enzyme assay for NPC (AID 624030).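 Note: purified P. pyralis luciferase at 10 nM with luciferin and ATP substrate; 0% = DMSO and -100% = full luciferase inhibition by PTC124 control; nearly all actives have a fitted effect of over 70% in size.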 In short, it runs like this: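 Direct inhibition of firefly luciferase enzyme (10 nM final, 50 mM Tris Acetate) assessed by luminescence within 5 minutes. Percent activity scaled between DMSO and PTC124 positive control, with concentration-effect curves classified by fit quality and response.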

Assay [13] can be described thus: qHTS profiling for inhibitors of Plasmodium falciparum proliferation (AID 504749).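 Note: 0% = DMSO vehicle and full inhibition = artemisinin control; nearly all actives have a fitted effect of over 60% in size.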 The following applies: P. falciparum in erythrocytes, SYBR Green DNA, 72 h, at 12.8 µM (top of the series). In short, it runs like this: (§1)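 In a 72 h erythrocytic culture (37 C, humidified, 5% CO2) at 2.5% hematocrit and 0.3% starting parasitemia, compounds were tested; SYBR Green I in detergent lysis buffer stained parasite DNA overnight.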

For a further assay, the system named is AS120. The description is as above. Conditions: P. falciparum in erythrocytes, SYBR Green DNA, 72 h; series mostly up to 28.7 µM. In outline: as §1
Another assay deals with CP238. The description is as above. Conditions: P. falciparum in erythrocytes, SYBR Green DNA, 72 h; series mostly up to 12.8 µM. In short, it runs like this: as §1
A further assay has as its system CP265. The description is as above. Conditions: P. falciparum in erythrocytes, SYBR Green DNA, 72 h; series mostly up to 12.8 µM. In short, it runs like this: as §1
For another assay, the system named is FAB9. The description is as above. The following applies: P. falciparum in erythrocytes, SYBR Green DNA, 72 h; series mostly up to 12.8 µM. In short, it runs like this: as §1
In assay [14] the target is Pyruvate kinase (Leishmania mexicana) (UniProt Q27686). Description: qHTS Validation Assay for Inhibitors of Leishmania Mexicana Pyruvate Kinase (AID 945).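 Note: 0% = DMSO only neutral control wells.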 In short, it runs like this: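 Eight-point qHTS titrations in triplicate, data normalized to DMSO neutral control. Reaction: 0.2 nM LmPYK E451W mutant, 0.5 mM PEP, 0.1 mM ADP, 7 mM MgCl2, pH 7.2, one hour at room temperature; luminescent ATP detection.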
Chain of Pyruvate kinase (Leishmania mexicana) (Q27686 2-499 E452W): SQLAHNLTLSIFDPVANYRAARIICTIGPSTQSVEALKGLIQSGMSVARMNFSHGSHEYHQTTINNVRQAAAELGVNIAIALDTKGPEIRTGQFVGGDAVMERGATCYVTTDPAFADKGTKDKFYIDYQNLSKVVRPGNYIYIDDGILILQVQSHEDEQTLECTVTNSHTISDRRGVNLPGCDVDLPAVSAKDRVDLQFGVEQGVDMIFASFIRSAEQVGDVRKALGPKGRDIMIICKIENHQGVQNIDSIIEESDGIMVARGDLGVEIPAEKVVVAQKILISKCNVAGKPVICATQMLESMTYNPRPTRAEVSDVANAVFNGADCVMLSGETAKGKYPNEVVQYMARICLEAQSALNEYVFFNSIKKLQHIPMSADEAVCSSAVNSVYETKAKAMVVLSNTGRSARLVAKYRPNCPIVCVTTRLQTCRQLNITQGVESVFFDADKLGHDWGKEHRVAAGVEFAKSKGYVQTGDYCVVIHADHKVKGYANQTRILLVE

The target of assay [15] is Alpha-galactosidase A (Homo sapiens) (UniProt P06280). Description: Counterscreen for Glucocerebrosidase Inhibitors: qHTS Assay for Human alpha-Galactosidase at pH 4.5 (AID 992). Note: 0% is about no effect. In short, it runs like this:
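Steps: enzyme (2 nM final), then compound across 0.7 nM to 77 uM, then 80 uM fluorogenic galactopyranoside substrate; incubate 20 min at room temperature; quench at pH 10; measure fluorescence at 365/440 nm.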

Assay [16] concerns the target alpha-glucosidase (Oryza sativa, rice) (UniProt Q653V4). Description: Counterscreen for Glucocerebrosidase Inhibitors: qHTS Assay for Rice alpha-Glucosidase at pH 5.0 (AID 997).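 Note: 0% = full activity with enzyme and -100% = basal without enzyme.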 In outline: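 Endpoint fluorogenic assay at pH 5.0: compounds (0.7 nM to 77 uM) titrated against 4 nM rice enzyme and 400 uM 4-MU-alpha-glucoside for 20 min at room temperature; NaOH/glycine stop, read ex 365/em 440 nm, Hill-fitted AC50.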
(In general: The purpose of a counterscreen is to sort out artefacts and off-target activity.)

Setting [17] is: at 7.69 µM (top of the series) unless noted.
The mark [18] stands for this setting: measured here: cell count channel max response.
Setting [19] is: measured here: lipid channel max response.

Molecules are shown by their SMILES. Several values for one entry are separate records, joined by “and”; a condition that tells them apart may be missing. Identical values can stand only once. Inconclusive results are not listed. Activity calls are given as the source filed them. Unless noted, calls come from the whole dose curve; as a rule, active = well fitted curve in the direction sought with a large enough effect; inconclusive = small, poorly fitted or top-dose-only effect, or another doubt; inactive = no such curve, though single readings can be large; an effect the other way counts as inactive or inconclusive.

Chain of Cytochrome P450 1A2 (Homo sapiens) (P05177 whole entry, looked up): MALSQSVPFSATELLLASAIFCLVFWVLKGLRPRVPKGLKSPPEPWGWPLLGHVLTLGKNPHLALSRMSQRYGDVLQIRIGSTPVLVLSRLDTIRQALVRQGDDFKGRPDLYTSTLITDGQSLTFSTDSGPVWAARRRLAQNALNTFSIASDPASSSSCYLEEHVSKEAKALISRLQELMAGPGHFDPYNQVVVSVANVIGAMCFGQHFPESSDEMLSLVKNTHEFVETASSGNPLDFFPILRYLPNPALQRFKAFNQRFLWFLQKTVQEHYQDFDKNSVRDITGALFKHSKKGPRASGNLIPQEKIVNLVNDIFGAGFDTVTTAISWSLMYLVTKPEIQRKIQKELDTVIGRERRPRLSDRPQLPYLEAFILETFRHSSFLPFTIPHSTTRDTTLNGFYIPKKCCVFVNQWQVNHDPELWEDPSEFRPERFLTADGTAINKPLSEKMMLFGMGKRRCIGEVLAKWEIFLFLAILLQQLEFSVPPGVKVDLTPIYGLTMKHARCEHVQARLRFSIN
Chain of 3',5'-cyclic-AMP phosphodiesterase 4B (Homo sapiens) (Q07343 whole entry, looked up): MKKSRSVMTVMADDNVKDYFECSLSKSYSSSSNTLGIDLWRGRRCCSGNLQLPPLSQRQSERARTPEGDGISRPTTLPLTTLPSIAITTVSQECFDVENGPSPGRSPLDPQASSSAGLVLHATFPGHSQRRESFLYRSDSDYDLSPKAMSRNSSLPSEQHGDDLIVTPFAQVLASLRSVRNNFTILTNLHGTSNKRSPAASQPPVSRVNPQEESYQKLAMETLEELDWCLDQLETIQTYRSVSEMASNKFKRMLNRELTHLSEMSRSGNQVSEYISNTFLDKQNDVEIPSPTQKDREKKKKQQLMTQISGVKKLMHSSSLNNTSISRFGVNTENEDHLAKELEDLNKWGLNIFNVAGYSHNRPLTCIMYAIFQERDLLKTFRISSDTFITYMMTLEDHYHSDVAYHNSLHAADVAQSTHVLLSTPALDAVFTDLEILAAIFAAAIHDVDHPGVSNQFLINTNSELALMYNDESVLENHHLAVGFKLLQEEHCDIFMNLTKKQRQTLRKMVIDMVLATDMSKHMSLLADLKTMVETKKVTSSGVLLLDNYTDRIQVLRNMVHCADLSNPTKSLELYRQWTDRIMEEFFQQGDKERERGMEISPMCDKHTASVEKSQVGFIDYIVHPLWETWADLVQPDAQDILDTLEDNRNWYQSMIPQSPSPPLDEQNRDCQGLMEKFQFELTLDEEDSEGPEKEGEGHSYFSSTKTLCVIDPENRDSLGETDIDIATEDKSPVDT
Chain of Glucocorticoid receptor (Homo sapiens) (P04150 whole entry, looked up, the tested form may be a part): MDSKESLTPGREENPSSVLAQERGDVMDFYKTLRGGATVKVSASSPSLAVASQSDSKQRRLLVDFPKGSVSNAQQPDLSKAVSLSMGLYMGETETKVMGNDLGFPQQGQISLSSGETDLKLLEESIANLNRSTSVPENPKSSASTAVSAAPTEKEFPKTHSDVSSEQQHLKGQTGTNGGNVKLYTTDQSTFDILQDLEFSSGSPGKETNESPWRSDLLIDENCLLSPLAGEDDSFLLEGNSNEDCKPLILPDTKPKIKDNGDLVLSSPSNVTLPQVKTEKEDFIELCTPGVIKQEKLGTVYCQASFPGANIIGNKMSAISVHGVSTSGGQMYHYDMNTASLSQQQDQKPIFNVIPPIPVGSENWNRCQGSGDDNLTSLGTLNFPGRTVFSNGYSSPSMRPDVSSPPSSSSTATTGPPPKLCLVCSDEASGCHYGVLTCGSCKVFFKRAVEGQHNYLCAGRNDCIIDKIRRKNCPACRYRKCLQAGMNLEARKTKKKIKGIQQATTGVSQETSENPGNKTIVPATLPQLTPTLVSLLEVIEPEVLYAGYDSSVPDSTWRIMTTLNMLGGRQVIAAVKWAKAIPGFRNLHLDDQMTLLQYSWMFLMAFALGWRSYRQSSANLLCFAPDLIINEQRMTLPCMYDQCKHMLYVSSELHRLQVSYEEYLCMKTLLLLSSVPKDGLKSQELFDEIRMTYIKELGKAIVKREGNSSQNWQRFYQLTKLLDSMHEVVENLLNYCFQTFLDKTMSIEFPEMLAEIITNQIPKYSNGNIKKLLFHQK
Chain of Luciferin 4-monooxygenase (Photinus pyralis) (P08659 whole entry, looked up): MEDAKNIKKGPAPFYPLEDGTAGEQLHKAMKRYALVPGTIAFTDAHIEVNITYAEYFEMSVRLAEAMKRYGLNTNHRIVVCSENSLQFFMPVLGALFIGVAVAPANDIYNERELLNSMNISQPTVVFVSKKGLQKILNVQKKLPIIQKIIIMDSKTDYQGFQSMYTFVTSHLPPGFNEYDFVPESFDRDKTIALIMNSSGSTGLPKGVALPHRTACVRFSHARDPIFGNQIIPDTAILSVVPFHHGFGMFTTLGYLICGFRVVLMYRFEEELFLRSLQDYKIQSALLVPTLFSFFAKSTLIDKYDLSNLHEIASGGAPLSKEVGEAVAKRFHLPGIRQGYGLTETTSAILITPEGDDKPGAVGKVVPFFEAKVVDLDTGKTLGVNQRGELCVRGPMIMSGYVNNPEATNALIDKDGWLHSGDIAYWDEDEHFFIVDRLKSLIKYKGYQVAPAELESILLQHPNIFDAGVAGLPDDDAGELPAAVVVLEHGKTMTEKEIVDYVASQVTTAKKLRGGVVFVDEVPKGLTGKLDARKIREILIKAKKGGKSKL
Chain of ATP-dependent 6-phosphofructokinase (Trypanosoma brucei brucei) (O15648 whole entry, looked up): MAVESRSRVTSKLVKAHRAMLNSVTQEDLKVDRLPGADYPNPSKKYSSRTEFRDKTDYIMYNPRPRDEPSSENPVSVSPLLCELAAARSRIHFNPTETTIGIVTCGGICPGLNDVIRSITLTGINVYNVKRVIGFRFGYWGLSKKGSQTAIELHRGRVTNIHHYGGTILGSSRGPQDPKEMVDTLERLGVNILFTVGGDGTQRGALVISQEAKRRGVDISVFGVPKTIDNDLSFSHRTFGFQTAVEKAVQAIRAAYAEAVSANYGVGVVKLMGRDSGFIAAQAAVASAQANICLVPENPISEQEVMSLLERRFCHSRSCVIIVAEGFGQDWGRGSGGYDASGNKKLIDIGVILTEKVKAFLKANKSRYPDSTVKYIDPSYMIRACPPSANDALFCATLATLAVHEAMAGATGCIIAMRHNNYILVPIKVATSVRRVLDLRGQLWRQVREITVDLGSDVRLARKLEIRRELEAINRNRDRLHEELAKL
Chain of Ubiquitin carboxyl-terminal hydrolase 1 (Homo sapiens) (O94782 whole entry, looked up): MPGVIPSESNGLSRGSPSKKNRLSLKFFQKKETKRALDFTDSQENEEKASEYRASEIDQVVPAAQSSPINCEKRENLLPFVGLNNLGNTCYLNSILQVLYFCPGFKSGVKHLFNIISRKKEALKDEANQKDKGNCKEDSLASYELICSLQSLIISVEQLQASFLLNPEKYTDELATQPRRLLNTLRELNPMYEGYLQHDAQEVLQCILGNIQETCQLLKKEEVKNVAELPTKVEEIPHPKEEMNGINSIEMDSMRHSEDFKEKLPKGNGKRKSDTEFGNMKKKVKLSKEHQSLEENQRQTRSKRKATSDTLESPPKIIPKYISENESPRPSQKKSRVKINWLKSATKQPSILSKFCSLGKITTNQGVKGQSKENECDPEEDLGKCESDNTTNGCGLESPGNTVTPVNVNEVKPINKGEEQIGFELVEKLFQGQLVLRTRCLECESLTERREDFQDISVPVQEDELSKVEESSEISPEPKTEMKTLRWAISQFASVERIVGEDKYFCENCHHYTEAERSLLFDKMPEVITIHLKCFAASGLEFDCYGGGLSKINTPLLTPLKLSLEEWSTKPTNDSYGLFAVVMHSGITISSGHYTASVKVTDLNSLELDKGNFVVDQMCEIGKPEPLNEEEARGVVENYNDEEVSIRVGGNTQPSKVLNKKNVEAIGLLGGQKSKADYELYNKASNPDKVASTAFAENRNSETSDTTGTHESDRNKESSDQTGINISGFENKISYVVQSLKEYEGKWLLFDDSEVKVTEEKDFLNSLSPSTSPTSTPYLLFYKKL
Chain of Alpha-galactosidase A (Homo sapiens) (P06280 whole entry, looked up): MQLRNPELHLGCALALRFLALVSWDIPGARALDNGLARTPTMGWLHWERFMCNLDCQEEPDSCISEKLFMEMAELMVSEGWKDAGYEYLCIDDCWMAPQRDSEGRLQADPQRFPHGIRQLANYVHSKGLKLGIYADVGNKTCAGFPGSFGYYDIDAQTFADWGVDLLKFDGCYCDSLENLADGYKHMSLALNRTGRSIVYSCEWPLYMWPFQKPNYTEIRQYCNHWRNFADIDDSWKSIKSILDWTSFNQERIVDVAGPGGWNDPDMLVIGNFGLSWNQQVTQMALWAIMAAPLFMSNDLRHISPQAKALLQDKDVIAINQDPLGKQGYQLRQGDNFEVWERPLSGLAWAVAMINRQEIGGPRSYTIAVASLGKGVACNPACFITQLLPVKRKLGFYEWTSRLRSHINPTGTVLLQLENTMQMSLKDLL

In the case of `CN[C@@H]1[C@H](O[C@@H]2O[C@H](CO)[C@@H](N)[C@H](O)[C@@H]2O)O[C@H]2C[C@@H](N)[C@@H](O[C@H]3[C@@H](O)[C@H](O)[C@H](N)C[C@@H]3N)O[C@H]2[C@H]1O`, the figures for the activity change, negative = inhibition in assay [1] (setting [17]), in assay [3] and in assay [9] were 3.97% [at 17.2 µM] (inactive), -18% [at 17.2 µM] (inactive) and -1.23% (inactive), respectively. The Potency entry (in assay [2]; in [7]; in [8]; in assay [11]; in the assay on AS120; with CP238) was “inactive” throughout. Besides, the Potency result in the assay on CP265 and with FAB9 was “inactive” in each case. For the same molecule, the activity, negative = inhibition in [4] was -2.35% [at 17.2 µM] (inactive); in [13] (parasite line A), -1.02% (inactive); in assay [13] (parasite line B), -5.91% (inactive). In addition, the Potency in assay [5] and in [6] was > 20.6 µM (inactive) throughout. In addition, the max response was -10.4% in assay [9] (setting [18]) and -11.9% in assay [9] (setting [19]). In addition, the molecule was classed as inactive in assay [10] and in assay [12].

As for `CCN(CC)CC#CCOC(=O)[C@@](O)(c1ccccc1)C1CCCCC1`, the activity change, negative = inhibition was 0.766% (inactive) in assay [1] (at 17.2 µM (top of the series)), -1.31% (inactive) in [1] (at 38 µM (top of the series)) and -3.63% (inactive) in assay [9]. The Potency in [2] is 3.98 µM (active) and 1.26 µM (active); in assay [5], > 46 µM (inactive) and > 20.6 µM (inactive); in [6], > 46 µM (inactive) and > 20.6 µM (inactive). For the same molecule, the activity, negative = inhibition in assay [4] was -21.9% [at 38 µM] (inactive). Moreover, the Potency result (in assay [7]; in assay [8]; in assay [11]; in the assay on AS120; with CP238; with CP265) was “inactive” each time. The Potency result in the assay with FAB9 is “inactive”. Further, the call in [14], in assay [15], in assay [16], in [10] and in [12] was inactive. The max response was -6.72% in assay [9] (setting [18]) and -11.7% in assay [9] (setting [19]).

Take `C[n+]1ccccc1/C=N\O`: the activity change, negative = inhibition in assay [1] (setting [17]) was 1.66% [at 17.2 µM] (inactive); in assay [3], 3.73% [at 17.2 µM] (inactive); in assay [9] it was -1.41% (inactive). The Potency entry (in [2]; in assay [7]; in [8]; in the assay on AS120; in the assay with CP238; with CP265) was “inactive” throughout. The Potency entry with FAB9 is “inactive”. Further, the results for the activity, negative = inhibition in [4], in assay [13] (parasite line A) and in [13] (parasite line B) were 2.75% [at 17.2 µM] (inactive), 14% (inactive) and 8.58% (inactive), respectively. Moreover, the Potency in assay [5] and in [6] was > 20.6 µM (inactive) in each case. Further, the max response in [9] (setting [18]) is -5.77%; in [9] (setting [19]) it was -7.21%. Besides, the molecule was called inactive in assay [10] and in assay [12].

Source of the values: PubChem BioAssay (NCATS).
